“And” between values parts separate entries of the source, which are not always exact repeats. Identical values can stand only once. Among all 71,000 compounds or so, about 1,400 (2%) were called active. Where a call stands in place of a potency, no number is given. Not shown: some 3% with an inconclusive outcome. The call rests on the fitted dose curve; in most records, active means well fitted curve in the direction sought with a large enough effect; inconclusive means small, poorly fitted or top-dose-only effect; inactive means no such curve, though single readings can be large or run the other way. Many of the other results were omitted from the sample, so actives are more common in it than they were. The source holds several records for some structures; these can differ, active in one and inactive in another.
Potency means the concentration at half of the fitted maximal effect.

In this assay the target is Microtubule-associated protein tau (Homo sapiens) (UniProt P10636). In words: qHTS Assay for Tau Filament Binding.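 Further: actives lower thioflavin S fluorescence by blocking filaments or displacing dye.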 The note with it: recombinant tau filaments, thioflavin S fluorescence, 15 h; series mostly up to 57.1 µM. The source says: NIH Molecular Libraries Screening Centers Network [MLSCN]
Chain of Microtubule-associated protein tau (Homo sapiens) (P10636 whole entry, looked up): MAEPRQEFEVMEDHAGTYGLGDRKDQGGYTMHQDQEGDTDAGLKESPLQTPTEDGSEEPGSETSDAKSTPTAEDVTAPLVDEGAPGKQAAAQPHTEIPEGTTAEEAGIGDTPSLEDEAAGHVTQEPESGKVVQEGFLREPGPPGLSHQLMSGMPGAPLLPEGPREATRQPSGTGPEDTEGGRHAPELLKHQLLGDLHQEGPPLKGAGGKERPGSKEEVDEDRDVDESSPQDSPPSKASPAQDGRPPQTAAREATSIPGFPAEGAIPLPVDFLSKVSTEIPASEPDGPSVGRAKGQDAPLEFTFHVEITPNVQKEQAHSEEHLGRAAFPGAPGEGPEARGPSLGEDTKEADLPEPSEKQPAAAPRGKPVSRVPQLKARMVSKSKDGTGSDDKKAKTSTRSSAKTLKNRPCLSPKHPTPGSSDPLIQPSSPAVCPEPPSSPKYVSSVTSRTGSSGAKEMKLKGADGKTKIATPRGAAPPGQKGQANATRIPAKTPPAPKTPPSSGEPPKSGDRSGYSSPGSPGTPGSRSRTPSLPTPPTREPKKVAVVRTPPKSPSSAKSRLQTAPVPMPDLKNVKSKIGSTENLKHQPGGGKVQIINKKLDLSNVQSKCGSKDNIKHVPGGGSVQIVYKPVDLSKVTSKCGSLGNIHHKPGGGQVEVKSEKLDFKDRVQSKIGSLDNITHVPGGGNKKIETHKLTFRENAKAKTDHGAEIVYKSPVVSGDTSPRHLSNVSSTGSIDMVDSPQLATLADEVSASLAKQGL
NIH Chemical Genomics Center [NCGC]
Assay Provider: Jeffrey A. Kuret, Ohio State University
Tau monomers form filaments in vitro in the presence of anionic detergents or fatty acids. The dye Thioflavine S (ThS) binds to tau filaments and upon binding, increases in fluorescence several fold. Small molecules that displace ThS binding or prevent filament binding are identified by a reduction in ThS fluorescence. This assay used histidine-tagged, recombinant human tau protein containing the products of exons 2, 3, and 10 that was provided by Jeff Kuret, Ohio State University. To form filaments, 1 uM tau was incubated with 30 uM sodium octadecylsulfate (ODS) in reagent buffer (10 uM thioflavine S, 5 mM 1,4-dithioerythreitol (DTT), 100 mM sodium chloride, 10 mM HEPES pH 7.4) for 15 hrs at 37 C.
NCGC Assay Protocol Summary:
Assay Steps. Two uL/well of 2 uM tau in reagent buffer (10 uM thioflavine S, 5 mM DTT, 100 mM sodium chloride, 10 mM HEPES pH 7.4) was dispensed into solid black 1536-well plates. Twenty-three nL compound was transferred to the assay plate after which 2 uL/well of 60 uM ODS in reagent buffer was dispensed for a final assay volume of 4 uL /well. Following 15 hours of incubation at 37 C, fluorescence was detected by an Envision (Perkin Elmer) using 450/8 nm excitation and 510/23 nm emission.
Keywords: NIH Roadmap, MLSCN, MLI, MLSMR, qHTS, NCGC, Alzheimer's disease, Neurofibrillary lesions, tau, tubulin assembly, microtubule stability, cytoskeletal integrity, fibrillization, thioflavin dyes, Amyloidgenic
Background: Quantitative high-throughput screening tests each substance at several concentrations.
Turning to `CC(C)CC(C)Nc1ccc(Nc2ccccc2)cc1` (stereo not given), the Potency was 15.8 µM (active). Turning to `CC(C)(Cc1c[nH]c2ccc(Cl)cc12)NCCOc1ccccc1OCC1CC1`, the Potency entry was “inactive”. Turning to `Nc1ccc([N+](=O)[O-])cc1`, the Potency result was “inactive”. For `Clc1cccc(Cl)c1Cl`, the Potency entry was “inactive”. The same measure, in the same setting: the result for `c1ccc(N2CC[C@@]3(CCCNC3)C2)nc1` reads “inactive”. On the same count and under the same terms, the result for `O=C(Nc1cccc(F)c1)N1CC[C@@]2(CCCN(C(=O)Oc3ccccc3)C2)C1` reads “inactive”. `c1ccc2c(c1)[I+]c1ccccc1-2`: the Potency result is “inactive and 39.8 µM (active)”. On the same count and under the same terms, with `CC(C)(C)C(O)(CCc1ccc(Cl)cc1)Cn1cncn1` (stereo not given) the entry was “inactive”; with `CC(Cl)Cl`, “inactive”; with `ClC(Cl)=C(Cl)C(Cl)=C(Cl)Cl`, “inactive”. Still for that read-out and setting: the result for `CN1CCN(C(=O)O[C@@H]2c3nccnc3C(=O)N2c2ccc(Cl)cn2)CC1` reads “inactive”; that for `CCNC[C@H](O)c1cccc(O)c1`, “inactive”; that for `O=C1C2(Cl)C3(Cl)C4(Cl)C(Cl)(Cl)C5(Cl)C3(Cl)C1(Cl)C5(Cl)C24Cl` (stereo not given), “inactive and 15.8 µM (active)”. On to `CCCCC#N`, for which the Potency entry is “inactive”. The same measure, in the same setting: with `Nc1ccc(Cc2ccc(N)c(Cl)c2)cc1Cl` the entry was “inactive”; with `Cc1cc(-c2ccc(N)c(C)c2)ccc1N`, “inactive”. As to `CC(=O)c1c(O)c(C)c(O)c(Cc2c(O)c3c(c(C(=O)/C=C\c4ccccc4)c2O)OC(C)(C)C=C3)c1O`, the Potency is 15.8 µM (active) and 25.1 µM (active). Still for that read-out and setting: with `c1ccc(CN2CC[C@@]3(CCCNC3)C2)cc1` the entry was “inactive”; with `Fc1ccc(C(OCCN2CCN(C/C=C\c3ccccc3)CC2)c2ccc(F)cc2)cc1`, 12.6 µM (active). On the same count and under the same terms, the result for `Clc1ccccc1` reads “inactive”. On the same count and under the same terms, the result for `N#CCCCl` reads “inactive”.

Consider `C=CC#N`, for which the Potency result is “inactive”.

As to `CC[C@@](O)(C(=O)O)c1cc2n(c(=O)c1CO)Cc1cc3ccccc3nc1-2`, the activity change, negative = inhibition was 6.4% [at 11.4 µM] (inactive).

As for `ClCCBr`, the Potency entry was “inactive”. Still for that read-out and setting: with `C[C@]12CC[C@H](O)C[C@@H]1CC[C@H]1[C@H]2CC[C@]2(C)C(=O)CC[C@@H]12` the entry was “inactive”.

(Values after PubChem BioAssay AID596 (National Center for Advancing Translational Sciences (NCATS), 2007).)
